Where “and” joins values, the source holds several entries; their conditions need not be identical. Equal values may be shown once. Inconclusive results are not listed. Calls of active or inactive are those of the source. Unless noted, calls come from the whole dose curve; as a rule, active = well fitted curve in the direction sought with a large enough effect in the repeat runs; inconclusive = weak or mixed curves; inactive = no such curve, though single readings can be large; an effect the other way counts as inactive or inconclusive.
Columns and labels:
[1] = qHTS assay to identify aromatase inhibitors - cell viability counter screen (AID 743084);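 note: cells stimulated with testosterone during compound exposure; nearly all actives have a fitted effect of over 55% in size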
[2] = biological target: Aryl hydrocarbon receptor (Homo sapiens) (UniProt P35869); test: qHTS assay to identify small molecule that activate the aryl hydrocarbon receptor (AhR) signaling pathway (AID 743085); note: nearly all actives have a fitted effect of over 15% in size; note: potency is the fitted concentration of half-maximal effect;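 for activation: HG2L7.5c1 human HepG2 liver cells with stably integrated DRE-driven firefly reporter; series mostly up to about 70 µM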
Summary of the method: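 Luminescence read-out: ONE-Glo reagent, 30 min at room temperature, in HG2L7.5c1 HepG2 reporter cells treated 24 h at 37C. Viability was measured beforehand by CellTiter-Fluor fluorescence after 30 min at 37C.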

[3] = qHTS assay to identify small molecule that activate the aryl hydrocarbon receptor (AhR) signaling pathway - cell viability counter screen (AID 743086);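 note: HepG2 liver cells carrying the AhR DRE luciferase reporter; series mostly up to about 70 µM; nearly all actives have a fitted effect of over 45% in size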
Summary of the method: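 HepG2-AhR-luc (HG2L7.5c1) cells, 4000/well, were preincubated 5 h at 37C, exposed to compound in qHTS format for 24 hr at 37C, then given CellTiter-Fluor for 30 min; viability was read as fluorescence in the reporter wells.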

[4] = biological target: Peroxisome proliferator-activated receptor gamma (Homo sapiens) (UniProt P37231); test: qHTS assay to identify small molecule agonists of the peroxisome proliferator-activated receptor gamma (PPARg) signaling pathway (AID 743094; active = well fitted activation curve with a large enough effect in the signal ratio in the repeat runs, not every such curve was filed as active; the % refers to the signal ratio)
Summary of the method: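 Agonism was assessed in a beta-lactamase reporter system, HEK293H cells with a stably integrated UAS-bla construct under PPARg control; the 17 h treatment at 37C preceded a 1 h room-temperature FRET substrate read.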

[5] = biological target: Peroxisome proliferator-activated receptor gamma (Homo sapiens) (UniProt P37231); test: qHTS assay to identify small molecule antagonists of the peroxisome proliferator-activated receptor gamma (PPARg) signaling pathway (AID 743191; calls by dose curve; note: series mostly up to about 63 µM; nearly all actives have a fitted effect of over 30% in size)
Summary of the method: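 GeneBLAzer PPARg UAS-bla HEK293H cells carrying a UAS-driven beta-lactamase reporter were plated at 3000 cells/well, preincubated 5 h at 37C, then given compound for 17 h at 37C; LiveBLAzer B/G FRET substrate was read after 1 h at room temperature.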

[6] = qHTS assay to identify small molecule antagonists of the peroxisome proliferator-activated receptor gamma (PPARg) signaling pathway - cell viability counter screen (AID 743194); note: nearly all actives have a fitted effect of over 55% in size
Summary of the method: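 PPARg-UAS-bla HEK293H cells were plated, rested 5 h at 37 C, then treated with compounds plus rosiglitazone (50 nM final) for 17 h at 37 C; viability was then read by CellTiter-Glo luminescence after 30 min at room temperature.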

[7] = qHTS assay for small molecule agonists of the antioxidant response element (ARE) signaling pathway (AID 743202; active = well fitted activation curve with a large enough effect in the signal ratio in the repeat runs, not every such curve was filed as active; the % refers to the signal ratio)
Summary of the method: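 Following a 16 h, 37 C exposure of reporter HepG2 cells (ARE-driven beta-lactamase, 2,000 cells/well) to compounds, FRET substrate was applied for 2 h at room temperature and fluorescence intensity recorded.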

[8] = qHTS assay for small molecule agonists of the antioxidant response element (ARE) signaling pathway - cell viability counter screen (AID 743203; calls by dose curve; note: nearly all actives have a fitted effect of over 55% in size)
Summary of the method: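 ATP content via CellTiter-Glo luminescence served as the viability measure. Cells: ARE-bla HepG2, 2,000 per well. Exposure: 16 hrs, 37C/5% CO2.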

[9] = qHTS assay for small molecule activators of the heat shock response signaling pathway - cell viability counter screen (AID 743209); note: nearly all actives have a fitted effect of over 50% in size
Summary of the method: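 Compounds dissolved in DMSO were added to overnight-plated HSE-bla HeLa cells and left 5 h at 37 C. Cell viability was quantified by luminescence using CellTiter-Glo.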

[10] = qHTS assay for small molecule activators of the heat shock response signaling pathway (AID 743210; active = well fitted activation curve with a large enough effect in the signal ratio in the repeat runs, with a control signal flat, not every such curve was filed as active; the % refers to the signal ratio; note: series mostly up to about 63 µM)
Summary of the method: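 Heat shock element–beta-lactamase HeLa reporter cells; qHTS with compounds for 5 h at 37 C; detection by FRET substrate fluorescence after 2.5 h at RT.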

[11] = qHTS assay to identify small molecule agonists of the peroxisome proliferator-activated receptor delta (PPARd) signaling pathway - cell viability counter screen (AID 743211); note: nearly all actives have a fitted effect of over 55% in size
Summary of the method: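 Read-out: CellTiter-Glo luminescence, 30 min RT, measured in the same wells as the beta-lactamase reporter. Cells: GeneBLAzer PPAR delta UAS-bla HEK293H, 3000 cells/well, compound exposure 17 h at 37C.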

[12] = qHTS assay to identify small molecule antagonists of the peroxisome proliferator-activated receptor delta (PPARd) signaling pathway - cell viability counter screen (AID 743213); note: nearly all actives have a fitted effect of over 50% in size
Summary of the method: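 Agonist-stimulated (L165041, 300 nM final) HEK293H PPARd UAS-bla cells are exposed to compounds for 17 h at 37 C, and ATP-based luminescence (CellTiter-Glo) from the same wells reports cytotoxicity.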

[13] = biological target: Peroxisome proliferator-activated receptor delta (Homo sapiens) (UniProt Q03181); test: qHTS assay to identify small molecule antagonists of the peroxisome proliferator-activated receptor delta (PPARd) signaling pathway (AID 743215; active = well fitted inhibition curve with a large enough effect in the signal ratio in the repeat runs, not every such curve was filed as active; the % refers to the signal ratio; note: series mostly up to about 62 µM)
Summary of the method: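 Here, a reporter line (HEK293H, beta-lactamase under a UAS) measures PPARd signaling. Compounds are tested against agonist L165041 at 300 nM final concentration over 17 h at 37 C, with fluorescence read after substrate.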

[14] = qHTS assay to identify small molecule antagonists of the farnesoid-X-receptor (FXR) signaling pathway - cell viability counter screen (AID 743221; active = well fitted cell-killing curve with a large enough effect in the repeat runs, not every such curve was filed as active; note: nearly all actives have a fitted effect of over 50% in size)
Summary of the method: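 HEK 293T FXR-bla cells, 5 h pre-incubation; compound + CDCA 50 uM final, 16 h, 37 C; beta-lactamase FRET read first, then CellTiter-Glo luminescence, 30 min RT.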

[15] = biological target: Bile acid receptor (Homo sapiens) (UniProt Q96RI1); test: qHTS assay to identify small molecule antagonists of the farnesoid-X-receptor (FXR) signaling pathway (AID 743217; active = well fitted inhibition curve with a large enough effect in the signal ratio in the repeat runs, not every such curve was filed as active; the % refers to the signal ratio)
Summary of the method: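 Test compounds are pin-transferred onto FXR-bla HEK 293T cells, then chenodeoxycholic acid is added at 50 uM final. After 16 h at 37 °C, LiveBLAzer B/G substrate is applied for 2 h at room temperature and fluorescence read.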

[16] = qHTS assay to identify small molecule agonists of the farnesoid-X-receptor (FXR) signaling pathway - cell viability counter screen (AID 743218); note: nearly all actives have a fitted effect of over 45% in size
Summary of the method: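 Quantitative HTS counter screen measuring ATP-based viability via CellTiter-Glo luminescence in HEK 293T cells carrying a UAS-driven beta-lactamase reporter, after 16 h compound exposure at 37 C.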

[17] = biological target: Bile acid receptor (Homo sapiens) (UniProt Q96RI1); test: qHTS assay to identify small molecule agonists of the farnesoid-X-receptor (FXR) signaling pathway (AID 743220; active = well fitted activation curve with a large enough effect in the signal ratio in the repeat runs, not every such curve was filed as active; the % refers to the signal ratio)
Summary of the method: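 FXR-UAS-bla HEK 293T cells carrying a UAS-driven beta-lactamase reporter were plated for 5 h at 37C/5% CO2, then exposed to DMSO-dissolved Tox21 10K compounds for 16 h at 37C. A LiveBLAzer B/G FRET substrate was loaded for 2 h at room temperature before fluorescence reading.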

[18] = biological target: Vitamin D3 receptor (Homo sapiens) (UniProt P11473); test: qHTS assay to identify small molecule agonists of the vitamin D receptor (VDR) signaling pathway (AID 743222; calls by dose curve)
Summary of the method: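 Tox21 cell reporter format: VDR-bla line, 16 h compound exposure in 5% CO2 at 37C, then fluorescence intensity after 2 h with LiveBLAzer B/G FRET substrate.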

[19] = biological target: Vitamin D3 receptor (Homo sapiens) (UniProt P11473); test: qHTS assay to identify small molecule antagonists of the vitamin D receptor (VDR) signaling pathway (AID 743223; active = well fitted inhibition curve with a large enough effect in the signal ratio in the repeat runs, not every such curve was filed as active; the % refers to the signal ratio)
Summary of the method: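 Beta-lactamase reporter read-out: FRET substrate fluorescence after 2 h at room temperature, following 16 h exposure of VDR-bla cells to test compound plus 3 nM (final) 1alpha,25-dihydroxyvitamin D3 agonist at 37C.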

[20] = biological target: Peroxisome proliferator-activated receptor delta (Homo sapiens) (UniProt Q03181); test: qHTS assay to identify small molecule agonists of the peroxisome proliferator-activated receptor delta (PPARd) signaling pathway (AID 743212; calls by dose curve)
Summary of the method: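 Beta-lactamase reporter read by fluorescence (LiveBLAzer B/G FRET, 2 h, room temperature). Test agents, in DMSO, incubated at 37 C with PPARd-bla HEK293H cells.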

Measured: Potency

Chain of Peroxisome proliferator-activated receptor delta (Homo sapiens) (Q03181 whole entry, looked up): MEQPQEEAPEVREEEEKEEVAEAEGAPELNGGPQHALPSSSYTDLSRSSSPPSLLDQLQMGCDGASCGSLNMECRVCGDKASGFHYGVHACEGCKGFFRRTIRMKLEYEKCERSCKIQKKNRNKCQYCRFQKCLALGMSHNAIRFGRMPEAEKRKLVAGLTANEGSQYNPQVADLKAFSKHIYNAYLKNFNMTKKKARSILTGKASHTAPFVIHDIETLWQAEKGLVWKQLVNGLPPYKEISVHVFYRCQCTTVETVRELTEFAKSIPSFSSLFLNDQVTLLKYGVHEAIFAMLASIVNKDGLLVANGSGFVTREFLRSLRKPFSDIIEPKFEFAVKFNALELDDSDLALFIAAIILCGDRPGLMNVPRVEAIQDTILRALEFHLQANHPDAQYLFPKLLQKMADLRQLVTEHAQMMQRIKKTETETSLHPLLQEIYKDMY
Chain of Aryl hydrocarbon receptor (Homo sapiens) (P35869 whole entry, looked up): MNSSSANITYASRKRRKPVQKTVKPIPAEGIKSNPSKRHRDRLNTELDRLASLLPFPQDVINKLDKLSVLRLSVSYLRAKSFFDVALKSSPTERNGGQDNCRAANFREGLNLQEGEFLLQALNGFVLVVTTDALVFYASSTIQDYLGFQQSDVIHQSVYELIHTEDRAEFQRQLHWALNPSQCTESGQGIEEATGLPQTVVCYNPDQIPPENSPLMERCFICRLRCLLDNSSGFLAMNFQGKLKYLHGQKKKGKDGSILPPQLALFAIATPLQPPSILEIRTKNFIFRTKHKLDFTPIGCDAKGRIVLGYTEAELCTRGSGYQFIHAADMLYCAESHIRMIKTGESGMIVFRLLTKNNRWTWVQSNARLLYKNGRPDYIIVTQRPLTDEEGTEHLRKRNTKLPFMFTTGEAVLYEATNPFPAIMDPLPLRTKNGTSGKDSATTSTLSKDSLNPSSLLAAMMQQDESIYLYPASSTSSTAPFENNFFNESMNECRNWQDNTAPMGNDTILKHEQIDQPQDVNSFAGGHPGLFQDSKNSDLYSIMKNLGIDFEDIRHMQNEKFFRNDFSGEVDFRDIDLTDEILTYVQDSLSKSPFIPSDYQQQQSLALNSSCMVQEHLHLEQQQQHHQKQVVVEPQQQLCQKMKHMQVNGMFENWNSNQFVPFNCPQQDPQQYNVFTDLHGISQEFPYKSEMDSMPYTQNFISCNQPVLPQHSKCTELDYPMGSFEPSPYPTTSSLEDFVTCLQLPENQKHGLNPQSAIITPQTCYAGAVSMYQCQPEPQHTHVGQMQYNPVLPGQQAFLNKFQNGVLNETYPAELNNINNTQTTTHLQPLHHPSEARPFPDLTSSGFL
Chain of Vitamin D3 receptor (Homo sapiens) (P11473 whole entry, looked up): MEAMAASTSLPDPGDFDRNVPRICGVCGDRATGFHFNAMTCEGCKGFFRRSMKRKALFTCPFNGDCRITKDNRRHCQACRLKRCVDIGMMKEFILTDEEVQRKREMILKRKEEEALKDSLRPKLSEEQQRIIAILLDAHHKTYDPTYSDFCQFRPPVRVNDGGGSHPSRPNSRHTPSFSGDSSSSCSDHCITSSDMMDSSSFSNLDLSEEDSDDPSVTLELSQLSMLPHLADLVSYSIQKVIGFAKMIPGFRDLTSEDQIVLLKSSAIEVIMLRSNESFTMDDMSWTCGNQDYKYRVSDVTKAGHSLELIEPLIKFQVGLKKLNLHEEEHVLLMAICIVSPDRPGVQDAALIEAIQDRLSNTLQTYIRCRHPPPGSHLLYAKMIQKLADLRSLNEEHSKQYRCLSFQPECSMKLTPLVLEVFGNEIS
Chain of Bile acid receptor (Homo sapiens) (Q96RI1 whole entry, looked up): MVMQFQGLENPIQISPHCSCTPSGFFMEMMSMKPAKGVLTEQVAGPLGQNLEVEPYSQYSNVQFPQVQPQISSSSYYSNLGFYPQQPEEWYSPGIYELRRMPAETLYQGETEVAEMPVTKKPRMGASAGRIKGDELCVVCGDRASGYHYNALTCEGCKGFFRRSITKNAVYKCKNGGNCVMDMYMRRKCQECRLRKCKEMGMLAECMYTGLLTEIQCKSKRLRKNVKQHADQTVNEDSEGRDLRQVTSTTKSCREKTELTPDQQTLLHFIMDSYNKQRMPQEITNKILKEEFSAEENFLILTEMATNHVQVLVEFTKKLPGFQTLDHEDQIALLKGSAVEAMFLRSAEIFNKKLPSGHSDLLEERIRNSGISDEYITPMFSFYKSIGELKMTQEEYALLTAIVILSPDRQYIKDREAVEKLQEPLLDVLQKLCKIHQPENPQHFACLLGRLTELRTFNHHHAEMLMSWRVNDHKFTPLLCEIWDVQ
Chain of Peroxisome proliferator-activated receptor gamma (Homo sapiens) (P37231 whole entry, looked up): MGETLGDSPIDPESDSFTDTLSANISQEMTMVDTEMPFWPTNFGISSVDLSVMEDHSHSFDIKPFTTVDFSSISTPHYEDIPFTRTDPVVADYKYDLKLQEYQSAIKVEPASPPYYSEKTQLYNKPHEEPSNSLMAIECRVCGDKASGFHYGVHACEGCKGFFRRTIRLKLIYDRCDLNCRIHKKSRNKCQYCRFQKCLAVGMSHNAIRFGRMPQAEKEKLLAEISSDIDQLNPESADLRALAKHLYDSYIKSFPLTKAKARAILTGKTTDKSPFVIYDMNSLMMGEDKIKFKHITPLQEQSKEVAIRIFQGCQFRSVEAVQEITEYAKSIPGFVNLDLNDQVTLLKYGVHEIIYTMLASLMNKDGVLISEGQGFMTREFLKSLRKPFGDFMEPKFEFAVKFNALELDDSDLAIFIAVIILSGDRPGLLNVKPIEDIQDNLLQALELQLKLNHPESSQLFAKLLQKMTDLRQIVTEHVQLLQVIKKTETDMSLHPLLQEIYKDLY

C=CCCCCCCCCCC
not listed: [15] | [16] | [17] | [18] | [19] | [20]
inactive: all other assays above

CCCOCCO
not listed: [10] | [13] | [14] | [20]
inactive: all other assays above

NCCS(=O)(=O)O
not listed: [13] | [15] | [16] | [17] | [20]
inactive: all other assays above

CCCCCCC(C)O (centres undefined)
not listed: [14] | [15] | [17] | [20]
inactive: all other assays above

Cc1ccc(C)c(O)c1
not listed: [10] | [14] | [16]
inactive: all other assays above

O=C(O)CCCCCCCCCCCC(=O)O
not listed: [10]
inactive: all other assays above

CCO[Si](CCCNC(N)=O)(OCC)OCC
not listed: [16]
inactive: all other assays above

CCCCCCCCCCCCO
not listed: [9]
inactive: all other assays above

C[C@]12C=CC(=O)C=C1CC[C@H]1[C@@H]3C[C@@H](O)[C@](O)(C(=O)CO)[C@@]3(C)C[C@H](O)[C@@]12F
not listed: [10] | [15] | [17]
inactive: all other assays above

[Na+]
not listed: [10] | [14] | [15] | [17] | [18] | [19]
inactive: all other assays above

COc1ccc2nc(N)sc2c1
active: [2] 48.6 µM and 27.3 µM
not listed: [10] | [13] | [15] | [17] | [20]
inactive: all other assays above

Cc1ccc(S(=O)(=O)NCl)cc1
not listed: [10] | [15] | [17] | [18] | [19]
inactive: all other assays above

Cc1ccc2c(c1)C(=O)OC2=O
not listed: [15] | [17]
inactive: all other assays above

CC(C)(C)c1cccc(C(C)(C)C)c1O
not listed: [10] | [14] | [16] | [18] | [19]
inactive: all other assays above

O=C(O)c1cc(=O)[nH]c(=O)[nH]1
not listed: [15] | [16] | [17] | [18] | [19]
inactive: all other assays above

CC(=O)[C@@]1(O)CC[C@H]2[C@@H]3C[C@H](C)C4=CC(=O)C=C[C@]4(C)[C@@]3(F)[C@@H](O)C[C@@]21C
not listed: [13] | [14] | [20]
inactive: all other assays above

Cc1ccc([N+](=O)[O-])c(C)c1
not listed: [9] | [20]
inactive: all other assays above
